{"source": "ChEMBL document CHEMBL4513216", "about": "“Probing the Open Global Health Chemical Diversity Library for Multistage-Active Starting Points for Next-Generation Antimalarials” (ACS Infect Dis, 2020)", "note": "Hit rate of the full screen: of about 68,000 compounds, about 2,700 (4%) showed an effect of 50% or more. Only a selection was taken, and strong results are over-represented in it overall."}
{"test_system": "Plasmodium berghei", "assay": "Screen against P. berghei liver stage (PbLuc), transformed with Luciferase, at 2uM", "assay_type": "functional, HepG2", "conditions": "tested at 2 uM", "units": {"INHIBITION": "%"}}
{"smiles": "CC(C)N(C)C(=O)CSCc1ccc(S(=O)(=O)N(C)C)o1", "INHIBITION": 30.34}
{"smiles": "CCc1nc(CN2CCCN(c3ncnc4ccsc34)CC2)no1", "INHIBITION": 80}
{"smiles": "CCN1CCCC1CN(Cc1ccoc1)CC1CCN(CCOC)CC1", "note": "(stereo not drawn)", "INHIBITION": 42.2}
{"smiles": "CN1CCN(C(=O)CCc2cc(Br)cs2)CC1", "INHIBITION": 72.05}
{"smiles": "CC(C)CNC(=O)CNC(=O)c1nc(Cc2c(Cl)cccc2Cl)no1", "INHIBITION": -2.09}
{"smiles": "CN(Cc1cccnc1)C1CCCN(Cc2noc(C3CC3)n2)C1", "note": "(stereo not drawn)", "INHIBITION": 42.12}
{"smiles": "COc1cccc(-c2noc(C3CCN(Cc4ccccc4C)C3)n2)c1", "note": "(stereo not drawn)", "INHIBITION": 3.97}
{"smiles": "CCc1nccn1CCC(=O)N1CC(=O)N(c2ccccc2C)CC1C", "note": "(stereo not drawn)", "INHIBITION": 26.21}
{"smiles": "CNc1nc(N2CCN(Cc3ccsc3)C(CCO)C2)nc2c1CCC2", "note": "(stereo not drawn)", "INHIBITION": 35.43}
{"smiles": "NC(=O)NC(=O)C(c1ccccc1)N1CCN(Cc2ccccc2)CC1", "note": "(stereo not drawn)", "INHIBITION": 16.8}
{"smiles": "CCc1cc(=O)n(CC(=O)N2CCCC2)c(-c2ccc(F)cc2)n1", "INHIBITION": 22.13}
{"smiles": "Cc1ccc(CN2CCC3(CCC3NS(=O)(=O)c3ccccc3)CC2)o1", "note": "(stereo not drawn)", "INHIBITION": 11.18}
{"smiles": "CC(C)(N)c1cn(C2CCN(C(=O)CCC3CCCCC3)CC2)nn1", "INHIBITION": 20.08}
{"smiles": "c1cncc(-c2noc(CN3CCCC(Cn4cncn4)C3)n2)c1", "note": "(stereo not drawn)", "INHIBITION": -9.22}
{"smiles": "COCCC1(CO)CCCN(Cc2ccncc2)C1", "note": "(stereo not drawn)", "INHIBITION": 10.53}
{"smiles": "COC(C)C(=O)NS(=O)(=O)c1cccc2cc(C)cnc12", "note": "(stereo not drawn)", "INHIBITION": 73.31}
{"smiles": "COc1cc(C(=O)N2CCCS2(=O)=O)ccc1C", "INHIBITION": 9.9}
{"smiles": "CCCNc1ncc(CN2CCC3(CCNC(=O)CC3)CC2)cn1", "INHIBITION": 56.78}
{"smiles": "COc1ccc(NC(=O)c2ccccc2NCc2ncnn2C)cc1", "INHIBITION": -25.35}
{"smiles": "CS(=O)(=O)N[C@H]1CCO[C@]2(CCN(C(=O)c3ccccn3)C2)C1", "INHIBITION": 36.75}
{"smiles": "NS(=O)(=O)c1cnn(CC(=O)Nc2c(Cl)cccc2Cl)c1", "INHIBITION": 68.04}
{"smiles": "CNC(=O)COc1cccc(CNC(=O)c2c(C)noc2C)c1", "INHIBITION": 24.36}
{"smiles": "Cc1nc(N2CCOCC2)nc2c1COCC21CCN(CC(C)C)C1", "note": "(stereo not drawn)", "INHIBITION": 53.55}
{"smiles": "Cc1nn(C)cc1C(=O)N1CCC(CSc2ccccc2)C1", "note": "(stereo not drawn)", "INHIBITION": 3.22}
{"smiles": "O=C(CN1CCN(c2ncccn2)[C@@H]2CS(=O)(=O)C[C@@H]21)N1CCCCC1", "INHIBITION": 14.19}
{"smiles": "Cn1cc(CN2CCCC3(CCN(c4cccnc4)C3=O)C2)cn1", "note": "(stereo not drawn)", "INHIBITION": -7.09}
{"smiles": "O=C1CCC2(CCCN(Cc3ccccc3F)C2)N1CC1CC1", "note": "(stereo not drawn)", "INHIBITION": 70.48}
{"smiles": "CCS(=O)(=O)N(C)CCCNC(=O)c1cc(Cl)cc2cccnc12", "INHIBITION": 61.08}
{"smiles": "O=c1c2ccc(C(F)(F)F)cc2ncn1CCCN1CCCCC1CO", "note": "(stereo not drawn)", "INHIBITION": -13.49}
{"smiles": "CS(=O)(=O)N1CCOCC2(CN(Cc3ccc(F)cc3)CCO2)C1", "note": "(stereo not drawn)", "INHIBITION": -64.46}
{"smiles": "CCC(CC)CN1C[C@@H]2OCCN(Cc3cnn(C)c3)[C@@H]2C1", "INHIBITION": 56.78}
{"smiles": "Cc1c(C(=O)N2CC(C)(C)C2(C)C)nnn1-c1cccc2cnccc12", "INHIBITION": -107.15}
{"smiles": "Cc1nc(CN(C)C2CCN(Cc3nc4ccccc4n3C)C2)no1", "note": "(stereo not drawn)", "INHIBITION": -2.87}
{"smiles": "CC1CN(Cc2nccn2C)CCN1c1ccc2nncn2n1", "note": "(stereo not drawn)", "INHIBITION": 3.9}
{"smiles": "COc1ccc(C2CCCN2S(=O)(=O)c2cc(F)ccc2F)cc1", "note": "(stereo not drawn)", "INHIBITION": 7.24}
{"smiles": "Cc1ccc(CCNc2ncc(C)c(-c3ccnn3C)n2)s1", "INHIBITION": -33.54}
{"smiles": "O=C(Nc1ccccc1)N1C2CCC(O)(CC2)C1CN1CCOCC1", "note": "(stereo not drawn)", "INHIBITION": 11.94}
{"smiles": "COCCN1CCc2cc(C(=O)NCC3CC3)c(NC(C)C)nc2CC1", "INHIBITION": 25.35}
{"smiles": "O=C(Nc1cccnc1)c1nn(C2CCS(=O)(=O)C2)c2c1CCCC2", "note": "(stereo not drawn)", "INHIBITION": -0.14}
{"smiles": "O=c1c2sccc2nc2n1CCN(Cc1cccs1)CC2", "INHIBITION": 15.58}
{"smiles": "COc1ccccc1C1(CNC(=O)NCc2noc(C)n2)CC1", "INHIBITION": 15.28}
{"smiles": "COc1ccccc1CN1C[C@@H]2COC[C@]2(COCc2ccncc2)C1", "INHIBITION": 38.11}
{"smiles": "COCCN(Cc1ccc(C)o1)C(=O)Nc1nnc2ccccn12", "INHIBITION": 33.9}
{"smiles": "Cc1nc(CNC(=O)NC2CCN(c3ncccn3)CC2)cs1", "INHIBITION": 56.78}
{"smiles": "CCCNC(=O)c1nc2c(o1)CN(C(=O)CN(C)C)C2", "INHIBITION": -31.4}
{"smiles": "Cc1ccc(F)cc1S(=O)(=O)NCc1cccc(C(=O)N2CCCC2)c1", "INHIBITION": 33.8}
{"smiles": "Cn1cccc1C(=O)N[C@H]1CN(Cc2ccoc2)[C@@H]2CCCO[C@H]12", "INHIBITION": 56.76}
{"smiles": "CN1CCCN(C(=O)NCc2ccccc2Cn2cncn2)CC1", "INHIBITION": 28.62}
{"smiles": "Fc1ccc(OCCCN2CCOC(Cn3cncn3)C2)cc1", "note": "(stereo not drawn)", "INHIBITION": -20.71}
{"smiles": "CCn1c(C2CCN(C(=O)c3cc(CC(C)C)on3)CC2)nn(C)c1=O", "INHIBITION": -5.44}
{"smiles": "COCCCn1cnnc1C(C)NC(=O)c1[nH]c2ccc(C)cc2c1C", "note": "(stereo not drawn)", "INHIBITION": 23.6}
{"smiles": "Cc1cccc(C(=O)N2CC(Cc3nccc4ccn(C)c34)C2)n1", "INHIBITION": -25.33}
{"smiles": "O=C(O)c1cc(NS(=O)(=O)c2ccccc2F)ccc1N1CCSCC1", "INHIBITION": -21.39}
{"smiles": "NC(=O)COc1ccc(C(=O)N2CCCC(n3ccnc3)C2)cc1", "note": "(stereo not drawn)", "INHIBITION": -10.05}
{"smiles": "CS(=O)(=O)NCc1cc(=O)n2c(n1)CN(CC1CC1)CCC2", "INHIBITION": 33.12}
{"smiles": "Cc1nc2cc(O)nn2c(C)c1CCC(=O)N(C)Cc1cscn1", "INHIBITION": -1.73}
{"smiles": "Cc1c(C(=O)NCCCS(C)(=O)=O)cccc1-c1ccccn1", "INHIBITION": 3.63}
{"smiles": "CC(C)Oc1cc(N2CCC(N3CCC(O)CC3)CC2)nc(N)n1", "INHIBITION": 2.39}
{"smiles": "Cc1ccc(OCC2CCCN(C(=O)CN3CCOCC3)C2)cc1", "note": "(stereo not drawn)", "INHIBITION": 38.67}
{"smiles": "NCCO[C@H]1C[C@@H](O)C12CCN(Cc1c(F)cccc1F)CC2", "INHIBITION": 2.9}
{"smiles": "CC(=O)N1CCCN(C(=O)NCCNc2cnccn2)CC1", "INHIBITION": 64.71}
{"smiles": "Cn1cccc1C(=O)N1CCC2(CCN2c2ncccn2)C1", "note": "(stereo not drawn)", "INHIBITION": 27.42}
{"smiles": "CCn1ccc(CNC(=O)c2cc(OC)cc(OC)c2)n1", "INHIBITION": 65.06}
{"smiles": "Cc1cc(C(=O)N2CCc3ncnc(-c4cnn(C)c4)c3CC2)c(C)o1", "INHIBITION": 55.94}
{"smiles": "COc1cccc(CC(=O)N2CC[C@@H]3[C@H](CC2)N(C)CCS3(=O)=O)c1", "INHIBITION": 4.38}
{"smiles": "CCOc1cc2c(cc1CNC(Cc1cccs1)c1nccs1)OCO2", "note": "(stereo not drawn)", "INHIBITION": -52.9}
{"smiles": "CC(O)CN1CCN(Cc2coc(-c3ccccc3Cl)n2)CC1", "note": "(stereo not drawn)", "INHIBITION": -7.16}
{"smiles": "Cc1ccc(C(=O)NCC(O)c2ccc(Cl)s2)c(=O)[nH]1", "note": "(stereo not drawn)", "INHIBITION": 10.05}
{"smiles": "O=C(Cn1ccc(=O)[nH]c1=O)NCc1cccnc1OCC(F)(F)F", "INHIBITION": 51.76}
{"smiles": "COCc1cc(N2CCOC(c3ccc(Cl)c(Cl)c3)C2)ncn1", "note": "(stereo not drawn)", "INHIBITION": -16.62}
{"smiles": "CCCSc1ccccc1NC(=O)N1CCN(C(=O)c2ccc[nH]2)CC1", "INHIBITION": 65.76}
{"smiles": "CCc1nnc2n1CCN(C(=O)C(C)COCc1ccccc1)C2", "note": "(stereo not drawn)", "INHIBITION": -32.2}
{"smiles": "CCCn1nccc1C(=O)Nc1nc(C)c(C)s1", "INHIBITION": -44.44}
{"smiles": "COCCC(=O)N1C[C@@H](c2ccccc2F)[C@@]2(CCCC(=O)N2)C1", "INHIBITION": -6.19}
{"smiles": "O=C1OC2(CCN(CC3CCCO3)CC2)CN1CCc1ccccc1", "note": "(stereo not drawn)", "INHIBITION": -38.59}
{"smiles": "O=C(NCCCc1nc(=O)[nH][nH]1)Nc1ccc(Cl)cc1", "INHIBITION": 23.64}
{"smiles": "CCn1cnnc1CNC(=O)N(C)Cc1ccc2c(c1)OCCO2", "INHIBITION": -16.42}
{"smiles": "CC(Cn1ccnc1)NC(=O)NCc1cccnc1OC1CCCC1", "note": "(stereo not drawn)", "INHIBITION": 8.42}
{"smiles": "Cc1cccc(-n2ncc3c(=O)n(CCN4CCCCC4)cnc32)c1C", "INHIBITION": -34.12}
{"smiles": "Cc1cccc(N(C)S(=O)(=O)c2cc(C(=O)O)cs2)c1", "INHIBITION": 68.24}
{"smiles": "CC(C)C(=O)N1CCCC1C(=O)Nc1ccc(F)c(F)c1", "note": "(stereo not drawn)", "INHIBITION": 55.29}
{"smiles": "Cc1ccc(C(CNCc2c[nH]nc2C)N(C)C)cc1", "note": "(stereo not drawn)", "INHIBITION": 30.23}
{"smiles": "Cc1ccc2c(ccn2CCC(=O)O)c1", "INHIBITION": -7.01}
{"smiles": "CCCS(=O)(=O)NC(=O)c1ccc(CC)o1", "INHIBITION": 10.48}
{"smiles": "CCO[C@@H]1CO[C@@]2(CCCN(S(=O)(=O)c3cccnc3)C2)C1", "INHIBITION": 27.16}
{"smiles": "Cc1ccc(C(CNCc2nccn2C)N2CCOCC2)s1", "note": "(stereo not drawn)", "INHIBITION": 69.82}
{"smiles": "Cc1cccc(O[C@H]2COCCN(Cc3sc(C)nc3C)C2)n1", "INHIBITION": 17.64}
{"smiles": "Cc1nn(C)c(C)c1C1SCC(=O)Nc2c1c(O)nn2C(C)C", "note": "(stereo not drawn)", "INHIBITION": 4.89}
{"smiles": "CC(C)Oc1ncccc1CNC(=O)N1CCOCC1", "INHIBITION": -10.84}
{"smiles": "CC1CCN(C(=O)[C@@H]2C[C@H]3OCC[C@H]3N(Cc3ccoc3)C2)CC1", "INHIBITION": 23.1}
{"smiles": "Cn1cc(Br)c(=O)c(NS(=O)(=O)c2ccc(Cl)cc2)c1", "INHIBITION": 4.67}
{"smiles": "C1CC(N2Cc3nnn(CC4CC4)c3C(COCC3CC3)C2)C1", "note": "(stereo not drawn)", "INHIBITION": 10.71}
{"smiles": "O=c1c(S(=O)(=O)N2CCCCC2)cccn1Cc1ccccc1Cl", "INHIBITION": -10.16}
{"smiles": "Cc1ccc(CNCc2nnc3n2CCCC3C(F)(F)F)s1", "note": "(stereo not drawn)", "INHIBITION": -73.29}
{"smiles": "Cc1nccn1C1CCCN(C(=O)c2ccc(N(C)C)nn2)C1", "note": "(stereo not drawn)", "INHIBITION": 19.35}
{"smiles": "O=C1NCCCC[C@@H]1Nc1ccc(-c2nc(C3CC3)no2)cn1", "INHIBITION": 8.75}
{"smiles": "CCCc1ccc(OC23CCCN(CC2)C3)c(OC)c1", "note": "(stereo not drawn)", "INHIBITION": -21.37}
{"smiles": "CN(Cc1nc2ccccc2o1)C1CCCN(c2cccnn2)C1", "note": "(stereo not drawn)", "INHIBITION": -16.72}
